Records with an inconclusive call do not appear. A call without a number means that no potency is given here. Calls of active or inactive are those of the source. Calls follow the shape of the full dose curve.

This assay is described as follows: qHTS assay for small molecule agonists of the p53 signaling pathway - cell viability (AID 651633).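 Also: p53RE-bla HCT reporter cells with a stable beta-lactamase p53 reporter; nearly all actives have a fitted effect of over 30% in size.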 Particulars: p53RE-bla HCT-116 viability, ATP luminescence, 16 h; series mostly up to 83.3 µM. The text has this:
National Center for Advancing Translational Sciences [NCATS]
NIH Chemical Genomics Center [NCGC]
U.S. Environmental Protection Agency [EPA]
National Institutes of Environmental Health Sciences [NIEHS]
National Toxicology Program [NTP]
U.S. Food and Drug Administration [FDA]
p53, a tumor suppressor protein, is activated following cellular insult, including DNA damage and other cellular stresses. The activation of p53 regulates cell fate by inducing DNA repair, cell cycle arrest, apoptosis, or cellular senescence. The activation of p53, therefore, is a good indicator of DNA damage and other cellular stresses. […] The activation of the reporter gene under culture conditions can be detected by fluorescence intensity. This cell line was used to screen the Tox21 compound library in a 1536-well plate format and to identify agonists that activate the p53 signaling pathway.
Tox21 Assay Protocol Summary:
The p53RE-bla cells were dispensed at 4,000 cells/5 ul/well in 1536-well black wall/clear bottom plates using a Multidrop dispenser. After the assay plates were incubated at a 37 C/5% CO2 incubator for 5 hours, 23 nL of compounds dissolved in DMSO, positive controls or DMSO only was transferred to the assay plate by a pin tool. The plates were incubated at 37 C for 16 hours. After 1 uL of LiveBLAzerTM B/G FRET substrate was added using a Flying Reagent Dispenser, the plates were incubated at room temperature for 2 hours, and fluorescence intensity was measured by an Envision plate reader.
For cell viability readout that measures cytotoxicity, 4 ul/well of CellTiter-Glo reagent was added into the assay plates using a Flying Reagent Dispenser. After 30 min incubation at room temperature, the luminescence intensity in the plates was measured using a ViewLux plate reader.
On the technique in general: Quantitative high-throughput screening tests each substance at several concentrations.
`CNCC(O)c1ccc(O)cc1` (stereo not given): the Potency result is “inactive”.

For the compound `Cc1cccc(N)c1`, the Potency entry is “inactive”.

Consider `Cl/C=C/Cl`, for which the Potency entry is “inactive”.

Take `COc1cc(-c2ccc(N)c(OC)c2)ccc1N`: the Potency result is “inactive”.

For the compound `Cc1cccc(C)c1N`, the Potency result was “inactive”.

As for `OCCCCO`, the Potency result was “inactive”.

On to `OCC(O)CCl` (stereo not given), for which the Potency result was “inactive”.

Turning to `Nc1cc(Cl)cc(Cl)c1`, the Potency entry was “inactive”.

In the case of `CNC(=O)O/N=C(\SC)C(=O)N(C)C`, the Potency result is “inactive”.

Regarding `CNC(=O)O/N=C/C(C)(C)S(C)=O` (stereo not given), the Potency result is “inactive”.

As to `ClCCOCCCl`, the Potency entry is “inactive”.

Take `COP(=S)(OC)Oc1ccc(SC)c(C)c1`: the Potency entry is “inactive”.

With `C=CC(=O)OCC(CC)CCCC` (stereo not given), the Potency entry was “inactive”.

Consider `Sc1ccccc1`, for which the Potency result was “inactive”.

`Cc1cccc(C)c1NC(=O)CN1CCCC1=O`: the Potency result is “inactive”.

With `CC(=O)/C=C/c1ccccc1`, the Potency result was “inactive”.

On to `N#Cc1ccccn1`, for which the Potency entry is “inactive”.

For `O=C(O)C1C(C(=O)O)C2(Cl)C(Cl)=C(Cl)C1(Cl)C2(Cl)Cl` (stereo not given), the Potency entry was “inactive”.

For `CC(C)c1cccc(C(C)C)c1O`, the Potency entry is “inactive”.

Turning to `OCc1ccco1`, the Potency result is “inactive”.

Consider `CN(C)C(=O)C(c1ccccc1)c1ccccc1`, for which the Potency entry was “inactive”.

For the compound `CN(C)C(=O)Cl`, the Potency result is “inactive”.

For `O=C(O)C(Br)Br`, the Potency entry is “inactive”.

As for `Cc1cccc(N)c1C`, the Potency entry was “inactive”.

Consider `COS(=O)(=O)OC`, for which the Potency entry was “inactive”.

As to `CC[N+](=O)[O-]`, the Potency result was “inactive”.

Consider `Cc1ccc(N)cc1`, for which the Potency result is “inactive”.

With `Cc1cc(O)ccc1Cl`, the Potency result was “inactive”.

On to `O=[N+]([O-])c1ccc(Cl)c(Cl)c1`, for which the Potency entry is “inactive”.

For the compound `Nc1nc(N)nc(NC2CC2)n1`, the Potency result is “inactive”.

Turning to `CNc1cnn(-c2cccc(C(F)(F)F)c2)c(=O)c1Cl`, the Potency entry was “inactive”.

In the case of `O=C(O)c1cc(Oc2ccc(C(F)(F)F)cc2Cl)ccc1[N+](=O)[O-]`, the Potency entry was “inactive”.

For the compound `Cl[C@H]1OCCO[C@@H]1Cl`, the Potency result is “inactive”.

Take `CC(=O)C1CCOC1=O` (stereo not given): the Potency result was “inactive”.

In the case of `Nc1ccc(N)cc1`, the Potency entry is “inactive”.

For `CN(C)NC(=O)CCC(=O)O`, the Potency entry was “inactive”.

`c1ccc2c(c1)CCCC2`: the Potency result is “inactive”.

For the compound `C/C=C/c1ccc2c(c1)OCO2`, the Potency entry is “inactive”.

Take `Nc1cccc(Cl)c1`: the Potency entry is “inactive”.

As for `C=CC(=O)OCCCCCC(C)C`, the Potency entry is “inactive”.

(Values after PubChem BioAssay (Tox21).)
